Among all 2,300 compounds or so, about 550 (24%) were called active. How the calls were made is not given here. A selection follows. Entries with a potency or affinity are not part of this list.

The nature of the experiment: Vero E6 cell cytotoxicity, dose response, cytotoxicity control for non-replicating M. tuberculosis project, secondary assay (AID 492998). As to conditions: series mostly up to 20 µM.
On to `COC(=O)c1ccc(OCC(=O)c2cccc(OC)c2)cc1`, for which the molecule was classed as inactive.

As to `COc1ccc(C(=O)Nc2nnc(C3=COCCO3)o2)cc1`, the call was inactive.

Turning to `CCOc1ccc(-c2nnc(NC(=O)CCCOc3cccc(C)c3)o2)cc1`, the call was inactive.

Take `N[C@@H](Cc1ccccc1)c1nnc(SC/C=C/c2ccccc2)o1`: the molecule was called inactive.

Turning to `CSCCC(=O)N1CCCC(N2CCN(c3cccc(C(F)(F)F)c3)CC2)C1` (configuration not stated), the result was inactive.

On to `COc1cccc(CN2CCC(N(CCc3ccccc3)Cc3ccccc3)CC2)c1OC`, for which the result was inactive.

Take `Cc1cc2ccccc2n1CCNC(=O)C(C)(C)C`: the molecule was classed as inactive.

As to `O=C(COc1ccc(Nc2ccccc2)cc1)OCC(=O)N1CCCCC1`, the result was inactive.

Regarding `CC(C)c1nnc(NC(=O)c2sc3ccccc3c2Cl)s1`, the result was inactive.

Turning to `CCc1nnc(NC(=O)c2cc3ccccc3oc2=O)s1`, the call was inactive.

For the molecule `COC(=O)c1sc(NC(=O)c2ccc([N+](=O)[O-])o2)c(C#N)c1C`, the molecule was called inactive.

With `CC(C)Cn1c(N)c(C(=O)COC(=O)c2ccc([N+](=O)[O-])o2)c(=O)n(C)c1=O`, the call was inactive.

Turning to `O=C(Nc1sc2c(c1C(=O)O)CCCC2)c1ccc(F)cc1`, the call was inactive.

Turning to `O=C(Nc1sc2c(c1C(=O)O)CCCCC2)c1ccccc1F`, the result was inactive.

For `O=C(c1ccc([N+](=O)[O-])o1)N1CCc2ccccc2C1`, the outcome was inactive.

In the case of `COc1ccc(COc2cccc(C=O)c2)cc1`, the call was inactive.

Turning to `CCc1ccccc1NC(=O)C1COc2ccccc2O1` (configuration not stated), the call was inactive.

As for `O=C(OCc1cccc(F)c1)c1ccc2c(=O)n3c(nc2c1)CCC3`, the result was inactive.

`Cc1c(Cl)cccc1NC(=O)C(=O)NNC(=O)c1ccccc1F`: the call was inactive.

Regarding `COc1cccc(N2C(=O)NC(=O)/C(=C/c3ccc([N+](=O)[O-])s3)C2=O)c1`, the call was inactive.

For the molecule `c1ccc2sc(SCc3ccc(-c4nnco4)cc3)nc2c1`, the outcome was inactive.

Consider `Oc1c(Br)cc(Br)cc1/C=N/c1nccs1`, for which the outcome was inactive.

Regarding `C/C(=N\NC(=O)c1nn(C)cc1Cl)c1ccncc1`, the outcome was inactive.

`CCOc1ccc(NC(=O)Cn2sc3nc(C)cc(C)c3c2=O)cc1`: the outcome was inactive.

With `CCOc1ccc(OCC(=O)Nc2ccc(OC)cc2)cc1`, the outcome was inactive.

For the molecule `CC(=O)c1ccc(OC(=O)c2ccc(-n3nc(C)cc3C)cc2)cc1`, the molecule was classed as inactive.

Regarding `Cc1cc(N2CCC(C)CC2)nc(-n2nc(C)cc2C)n1`, the molecule was classed as inactive.

With `CC1(C)OC(c2ccccc2)=C/C(=C\C=N\NC(=O)c2ccncc2)O1`, the molecule was called inactive.

On to `COc1ccc(N2CCN(CC(=O)NC(=O)NC(C)(C)C)CC2)cc1`, for which the outcome was inactive.

In the case of `CN(C(=O)COC(=O)c1ccc([N+](=O)[O-])cc1Cl)C1CCCCC1`, the call was inactive.

Consider `O=C(N/N=C/c1ccc[nH]1)c1ccc(Cl)cc1`, for which the molecule was called inactive.

On to `Cc1ccc(O)c(C(=O)c2cc(C#N)c(=O)n(-c3nccs3)c2)c1`, for which the call was inactive.

The record behind these values is PubChem BioAssay AID492998 (Southern Research Specialized Biocontainment Screening …, 2010).
